# “And” between values parts separate entries of the source, which are not always exact repeats. Equal values may be shown once. Inconclusive results are not listed. Entries that show only a call come without a potency. The source made the active and inactive calls. Unless noted, the call rests on the fitted dose curve; in most records, active means well fitted curve in the direction sought with a large enough effect; inconclusive means small, poorly fitted or top-dose-only effect, or another doubt; inactive means no such curve, though single readings can be large; an effect the other way counts as inactive or inconclusive.
# Key:
# [1] = target: Voltage-gated inwardly rectifying potassium channel KCNH2 (Homo sapiens) (UniProt Q12809); assay: qHTS Assay for Small Molecule Inhibitors of the Human hERG Channel Activity (AID 588834);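 further: lower thallium flux fluorescence means stronger hERG block; nearly all actives have a fitted effect of over 50% in size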; further: potency means the concentration at half of the fitted maximal effect
# Voltage-gated inwardly rectifying potassium channel KCNH2 (Homo sapiens), sequence (Q12809 whole entry, looked up): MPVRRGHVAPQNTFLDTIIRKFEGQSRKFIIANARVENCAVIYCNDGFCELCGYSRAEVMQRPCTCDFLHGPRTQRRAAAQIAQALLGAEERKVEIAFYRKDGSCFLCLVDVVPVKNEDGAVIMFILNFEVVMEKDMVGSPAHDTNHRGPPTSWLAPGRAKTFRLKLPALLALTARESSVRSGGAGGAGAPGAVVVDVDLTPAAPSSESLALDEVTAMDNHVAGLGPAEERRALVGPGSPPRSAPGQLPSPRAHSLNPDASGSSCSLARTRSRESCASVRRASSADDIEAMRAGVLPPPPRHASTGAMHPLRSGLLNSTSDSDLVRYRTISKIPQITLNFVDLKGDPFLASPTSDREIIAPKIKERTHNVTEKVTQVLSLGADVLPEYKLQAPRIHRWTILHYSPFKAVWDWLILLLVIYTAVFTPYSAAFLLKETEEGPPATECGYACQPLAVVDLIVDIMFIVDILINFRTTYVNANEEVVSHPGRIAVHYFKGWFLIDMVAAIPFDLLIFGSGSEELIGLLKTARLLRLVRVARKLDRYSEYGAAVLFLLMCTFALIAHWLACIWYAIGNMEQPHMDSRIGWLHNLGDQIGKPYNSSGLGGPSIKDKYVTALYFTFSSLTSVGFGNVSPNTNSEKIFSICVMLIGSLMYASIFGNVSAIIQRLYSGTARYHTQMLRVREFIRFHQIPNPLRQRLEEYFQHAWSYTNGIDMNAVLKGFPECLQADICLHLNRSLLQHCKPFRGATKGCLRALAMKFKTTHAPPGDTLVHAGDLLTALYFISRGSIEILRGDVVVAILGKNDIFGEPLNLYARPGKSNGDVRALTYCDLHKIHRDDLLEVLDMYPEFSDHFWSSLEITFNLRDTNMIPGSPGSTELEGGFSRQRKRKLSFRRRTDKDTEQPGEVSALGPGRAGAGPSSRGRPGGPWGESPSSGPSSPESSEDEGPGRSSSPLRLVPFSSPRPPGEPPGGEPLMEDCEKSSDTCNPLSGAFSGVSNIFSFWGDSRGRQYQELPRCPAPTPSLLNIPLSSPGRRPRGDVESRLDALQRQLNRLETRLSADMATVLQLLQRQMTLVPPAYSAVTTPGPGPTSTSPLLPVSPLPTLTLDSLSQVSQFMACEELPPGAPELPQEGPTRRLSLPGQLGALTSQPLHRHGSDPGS
# Method in brief: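 hERG-BacMam U2OS, 2000 cells/well; 0.7X FluxOR loading 1 hr RT dark; cpd ~10 min 37 °C; stim buffer; FDSS fluorescence 2 min @ 1 s; AC50 Hill fit.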
# [2] = S16 Schwann cell viability assay (CellTiter-Glo assay) (AID 624031);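 further: cellular ATP luminescence as a viability measure; series mostly up to about 58 µM; nearly all actives have a fitted effect of over 70% in size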
# Method in brief: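 Native S16 rat Schwann cells, 500-750 cells/well in DMEM with 10% FBS, dosed with compound after overnight culture and incubated 24h at 37 degree Celsius/5% CO2. Viability by CellTiter-Glo luminescence; % activity normalized to no-cell wells and DMSO-treated cells.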
# [3] = S16 Schwann cell PMP22 intronic element firefly luciferase assay (AID 624032); further: nearly all actives have a fitted effect of over 30% in size; further: potency means the concentration at half of the fitted maximal effect
# Method in brief: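 Rat S16 Schwann cells stably carrying firefly luciferase driven by a PMP22 intronic element, in 10% FBS, treated 24 h at 37 C. ONE-Glo luminescence normalized to PTC124 control and DMSO (0%); curves classed by r2, magnitude and activity.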
# [4] = target: Glutaminase kidney isoform, mitochondrial (Homo sapiens) (UniProt O94925); assay: qHTS for Inhibitors of Glutaminase (GLS): LOPAC Validation (AID 624146);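 further: glutamate product detected by oxidase and peroxidase coupled Amplex red fluorescence gain; series mostly up to about 46 µM; nearly all actives have a fitted effect of over 60% in size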
# Glutaminase kidney isoform, mitochondrial (Homo sapiens), sequence (O94925 whole entry, looked up, canonical isoform): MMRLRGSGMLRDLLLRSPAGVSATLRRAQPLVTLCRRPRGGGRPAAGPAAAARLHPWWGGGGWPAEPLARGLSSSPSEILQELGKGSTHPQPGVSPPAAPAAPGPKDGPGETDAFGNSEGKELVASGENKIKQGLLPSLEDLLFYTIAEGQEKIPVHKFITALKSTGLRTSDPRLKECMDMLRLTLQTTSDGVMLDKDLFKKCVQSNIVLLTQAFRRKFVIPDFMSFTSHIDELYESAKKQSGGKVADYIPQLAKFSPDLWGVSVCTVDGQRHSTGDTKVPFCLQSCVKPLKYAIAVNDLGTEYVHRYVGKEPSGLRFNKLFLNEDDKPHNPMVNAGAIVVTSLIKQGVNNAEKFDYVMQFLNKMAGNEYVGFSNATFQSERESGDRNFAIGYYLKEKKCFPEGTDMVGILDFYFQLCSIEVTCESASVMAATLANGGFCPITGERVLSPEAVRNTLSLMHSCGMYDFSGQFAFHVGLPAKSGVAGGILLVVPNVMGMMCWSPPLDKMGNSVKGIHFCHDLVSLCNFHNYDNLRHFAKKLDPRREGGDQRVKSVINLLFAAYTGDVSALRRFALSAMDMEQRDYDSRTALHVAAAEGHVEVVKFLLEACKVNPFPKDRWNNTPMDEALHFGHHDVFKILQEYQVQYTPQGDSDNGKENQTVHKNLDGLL
# Method in brief: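 Assay buffer: 45 mM KH2PO4 pH 8.2, 0.02% Tween-20. hKGA acts on L-glutamine (1 mM solution added); product glutamate is reported by an oxidase/peroxidase Amplex Red coupling, with fluorescence taken at baseline and 30 min.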
# [5] = qHTS of Trypanosoma Brucei Inhibitors: LOPAC Validation (AID 624147)
# Method in brief: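 Luminescent Kinase-Glo Plus end-point after 45 min room-temperature reaction of T. brucei pyruvate kinase started with 130 uM ADP (final). Buffer TEA 50 mM pH 7.2 with KCl, MgCl2, BSA, Tween-20; titration-based qHTS with fitted concentration-effect curves.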
# [6] = target: Glucagon-like peptide 1 receptor (Homo sapiens) (UniProt P43220); assay: qHTS of GLP-1 Receptor Agonists: LOPAC Validation (AID 624148);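 further: higher luminescence signal means agonism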
# Glucagon-like peptide 1 receptor (Homo sapiens), sequence (P43220 whole entry, looked up): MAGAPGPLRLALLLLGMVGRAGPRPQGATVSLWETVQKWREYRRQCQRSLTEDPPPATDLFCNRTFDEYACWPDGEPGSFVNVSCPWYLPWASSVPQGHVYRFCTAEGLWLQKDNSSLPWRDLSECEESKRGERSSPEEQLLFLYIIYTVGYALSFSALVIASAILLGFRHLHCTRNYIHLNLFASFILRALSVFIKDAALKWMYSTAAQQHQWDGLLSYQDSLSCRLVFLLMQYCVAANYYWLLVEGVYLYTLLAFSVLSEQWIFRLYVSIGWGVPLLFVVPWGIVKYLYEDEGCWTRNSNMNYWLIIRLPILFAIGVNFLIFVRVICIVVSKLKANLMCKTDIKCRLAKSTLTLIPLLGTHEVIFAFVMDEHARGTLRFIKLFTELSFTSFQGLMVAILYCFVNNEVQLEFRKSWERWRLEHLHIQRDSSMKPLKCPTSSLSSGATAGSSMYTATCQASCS
# Method in brief: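 HEK293 cells stably co-expressing GLP-1R and a cAMP-responsive luciferase reporter, plated 12 hours before compound, then incubated 4-6 hr at 37 deg C. Luminescence read 12 min after detection reagent.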
# [7] = target: Peroxisome proliferator-activated receptor gamma (Homo sapiens) (UniProt P37231); assay: qHTS assay for small molecule antagonists of peroxisome proliferator-activated receptor gamma signaling (AID 588537; active means well fitted inhibition curve with a large enough effect in the signal ratio, with a control signal flat, not every such curve was filed as active; the % refers to the signal ratio;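 further: reporter cells co-stimulated with 50 nM rosiglitazone agonist during compound treatment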)
# Peroxisome proliferator-activated receptor gamma (Homo sapiens), sequence (P37231 whole entry, looked up): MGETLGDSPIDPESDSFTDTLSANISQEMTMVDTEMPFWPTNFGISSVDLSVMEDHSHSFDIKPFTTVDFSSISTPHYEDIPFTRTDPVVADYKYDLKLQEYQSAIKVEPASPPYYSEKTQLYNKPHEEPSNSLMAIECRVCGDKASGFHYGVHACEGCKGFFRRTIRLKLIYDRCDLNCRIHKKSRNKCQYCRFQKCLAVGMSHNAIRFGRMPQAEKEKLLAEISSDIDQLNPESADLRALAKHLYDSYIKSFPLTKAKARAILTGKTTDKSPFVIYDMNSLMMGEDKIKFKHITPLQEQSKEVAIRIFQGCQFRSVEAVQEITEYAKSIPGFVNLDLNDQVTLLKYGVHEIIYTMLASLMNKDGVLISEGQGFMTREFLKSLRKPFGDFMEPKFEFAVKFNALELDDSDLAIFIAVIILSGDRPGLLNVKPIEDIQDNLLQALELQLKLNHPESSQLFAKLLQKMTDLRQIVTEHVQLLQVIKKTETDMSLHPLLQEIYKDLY
# Method in brief: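 PPARγ-UAS-bla HEK293 cells (3000/well) in 1% charcoal/dextran-stripped FBS are treated with compound, then stimulated with 50 nM rosiglitazone for 16 h at 37 °C. Read-out is CCF4 β-lactamase fluorescence after 2 h at RT. IC50 comes from Hill fits normalised to rosiglitazone and DMSO.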
# [8] = target: Thyroid hormone receptor beta (Homo sapiens) (UniProt P10828); assay: qHTS assay for small molecule agonists of thyroid hormone receptor beta signaling (AID 588545; calls by dose curve)
# Thyroid hormone receptor beta (Homo sapiens), sequence (P10828 whole entry, looked up): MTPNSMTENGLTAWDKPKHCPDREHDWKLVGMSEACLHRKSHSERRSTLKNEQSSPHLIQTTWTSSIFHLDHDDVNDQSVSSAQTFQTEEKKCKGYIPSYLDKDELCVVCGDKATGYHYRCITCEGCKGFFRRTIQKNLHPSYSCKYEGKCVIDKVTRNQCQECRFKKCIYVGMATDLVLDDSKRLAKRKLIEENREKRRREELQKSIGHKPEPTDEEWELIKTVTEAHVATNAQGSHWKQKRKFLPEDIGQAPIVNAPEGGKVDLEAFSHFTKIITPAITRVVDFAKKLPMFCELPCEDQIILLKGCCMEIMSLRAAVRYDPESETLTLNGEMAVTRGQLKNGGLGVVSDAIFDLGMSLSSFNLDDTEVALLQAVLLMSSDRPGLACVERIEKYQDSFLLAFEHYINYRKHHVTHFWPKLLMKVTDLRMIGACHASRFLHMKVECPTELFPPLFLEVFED
# Method in brief: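 Compounds were tested as agonists in TR-UAS-bla-GripTite HEK 293 cells. After 18 hrs at 37 C, CCF4 substrate was added and fluorescence read after 2 hrs at room temperature.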
# [9] = qHTS assay for small molecule antagonists of retinoid X receptor alpha signaling (AID 588546; active means well fitted inhibition curve with a large enough effect in the signal ratio, with a control signal flat, not every such curve was filed as active; the % refers to the signal ratio;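 further: cells stimulated with 9-cis-retinoic acid as agonist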); conditions: HEK293T RXRa-UAS-bla, beta-lactamase ratio, antagonist mode; measured here: W530 green channel, cytotoxicity proxy
# Method in brief: (§1)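 Beta-lactamase reporter inhibition, read as CCF4 fluorescence ratio (ex 405, em 460/530 nm) after 2 h at RT. HEK293T UAS-bla cells, 2500/well, were stimulated with 9-cis-RA at 500 or 100 nM final alongside test compound for 18 h at 37 C.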
# [10] = target: Retinoic acid receptor RXR-alpha (Homo sapiens) (UniProt P19793); assay: as above; conditions: HEK293T RXRa-UAS-bla, beta-lactamase ratio, antagonist mode
# Retinoic acid receptor RXR-alpha (Homo sapiens), sequence (P19793 whole entry, looked up): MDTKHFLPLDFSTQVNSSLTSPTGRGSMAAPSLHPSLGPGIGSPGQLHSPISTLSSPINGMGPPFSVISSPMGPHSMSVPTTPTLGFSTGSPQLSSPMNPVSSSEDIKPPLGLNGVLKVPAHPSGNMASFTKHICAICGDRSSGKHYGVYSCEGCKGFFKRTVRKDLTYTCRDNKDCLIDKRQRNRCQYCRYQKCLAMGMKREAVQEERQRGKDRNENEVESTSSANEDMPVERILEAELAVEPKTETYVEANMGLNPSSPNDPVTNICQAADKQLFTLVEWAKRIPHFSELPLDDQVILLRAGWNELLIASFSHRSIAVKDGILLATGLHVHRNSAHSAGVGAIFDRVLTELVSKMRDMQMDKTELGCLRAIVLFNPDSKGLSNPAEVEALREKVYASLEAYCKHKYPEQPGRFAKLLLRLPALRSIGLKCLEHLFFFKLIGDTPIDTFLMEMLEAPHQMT
# Method in brief: as §1
# [11] = target: Thyroid hormone receptor beta (Homo sapiens) (UniProt P10828); assay: qHTS assay for small molecule antagonists of thyroid hormone receptor beta signaling (AID 588547; active means well fitted inhibition curve with a large enough effect in the signal ratio, with a control signal flat, not every such curve was filed as active; the % refers to the signal ratio;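 further: cells stimulated with 0.4 nM T3 agonist during compound exposure; series mostly up to about 77 µM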); conditions: TR-UAS-bla HEK293, beta-lactamase ratio, antagonist mode, 18 h
# Method in brief: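 TR-UAS-bla GripTite HEK293 cells in 2% charcoal/dextran FBS medium; compounds 0.59 nM to 92 uM with T3 at 0.4nM final, 18 h at 37 C. Beta-lactamase read by CCF4 fluorescence (460/530 nm); Hill fits gave IC50 and efficacy.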
# [12] = target: Glucocorticoid receptor (Homo sapiens) (UniProt P04150); assay: qHTS assay for small molecule agonists of glucocorticoid receptor signaling (AID 588532; active means well fitted curve in the direction sought with a large enough effect in the signal ratio, with a control signal flat; the % refers to the signal ratio); conditions: HeLa MMTV-bla, beta-lactamase ratio, agonist, 18 h; stronger effect = higher value; percent of dexamethasone control, DMSO zero
# Glucocorticoid receptor (Homo sapiens), sequence (P04150 whole entry, looked up): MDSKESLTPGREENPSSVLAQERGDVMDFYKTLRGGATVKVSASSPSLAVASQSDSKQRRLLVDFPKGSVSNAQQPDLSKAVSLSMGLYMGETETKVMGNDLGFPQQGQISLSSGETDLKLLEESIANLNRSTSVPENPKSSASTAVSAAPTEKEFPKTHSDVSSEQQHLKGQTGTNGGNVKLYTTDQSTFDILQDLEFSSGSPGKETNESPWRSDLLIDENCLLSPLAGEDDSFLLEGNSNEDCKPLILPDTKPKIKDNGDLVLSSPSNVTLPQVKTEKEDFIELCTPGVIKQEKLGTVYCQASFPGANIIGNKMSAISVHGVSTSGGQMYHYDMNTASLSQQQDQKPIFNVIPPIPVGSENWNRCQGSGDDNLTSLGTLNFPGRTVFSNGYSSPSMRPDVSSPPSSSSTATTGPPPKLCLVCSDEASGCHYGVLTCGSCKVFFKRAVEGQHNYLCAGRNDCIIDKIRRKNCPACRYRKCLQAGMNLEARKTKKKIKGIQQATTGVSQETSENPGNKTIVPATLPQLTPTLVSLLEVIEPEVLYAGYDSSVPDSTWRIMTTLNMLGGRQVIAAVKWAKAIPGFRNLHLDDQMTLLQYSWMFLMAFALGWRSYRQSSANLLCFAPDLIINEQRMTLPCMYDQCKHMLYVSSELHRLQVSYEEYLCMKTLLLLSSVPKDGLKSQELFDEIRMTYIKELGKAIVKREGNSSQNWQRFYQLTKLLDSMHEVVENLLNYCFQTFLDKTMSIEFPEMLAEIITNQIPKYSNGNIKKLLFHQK
# Method in brief: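 MMTV-bla HeLa beta-lactamase reporter cells in 1% charcoal/dextran FBS medium, compounds up to 92 uM for 18 h at 37 C, CCF4 readout; normalized to 0.1 uM dexamethasone (100%), EC50 and efficacy from Hill fits.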
# [13] = target: Peroxisome proliferator-activated receptor gamma (Homo sapiens) (UniProt P37231); assay: qHTS assay for small molecule agonists of peroxisome proliferator-activated receptor gamma signaling (AID 588536; active means well fitted curve in the direction sought with a large enough effect in the signal ratio, with a control signal flat, not every such curve was filed as active; the % refers to the signal ratio)
# Method in brief: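 GeneBLAzer PPAR-gamma-UAS-bla HEK293 cells in 1% charcoal/dextran-treated FBS medium were treated 16 h at 37 C with compounds. Beta-lactamase activity was read by CCF4 ratio (460/530 nm). Response was normalized to 2 uM rosiglitazone (100%) and DMSO, then Hill-fitted for EC50 and efficacy.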
# [14] = target: Vitamin D3 receptor (Homo sapiens) (UniProt P11473); assay: qHTS assay for small molecule agonists of vitamin D receptor signaling (AID 588543; calls by dose curve)
# Vitamin D3 receptor (Homo sapiens), sequence (P11473 whole entry, looked up): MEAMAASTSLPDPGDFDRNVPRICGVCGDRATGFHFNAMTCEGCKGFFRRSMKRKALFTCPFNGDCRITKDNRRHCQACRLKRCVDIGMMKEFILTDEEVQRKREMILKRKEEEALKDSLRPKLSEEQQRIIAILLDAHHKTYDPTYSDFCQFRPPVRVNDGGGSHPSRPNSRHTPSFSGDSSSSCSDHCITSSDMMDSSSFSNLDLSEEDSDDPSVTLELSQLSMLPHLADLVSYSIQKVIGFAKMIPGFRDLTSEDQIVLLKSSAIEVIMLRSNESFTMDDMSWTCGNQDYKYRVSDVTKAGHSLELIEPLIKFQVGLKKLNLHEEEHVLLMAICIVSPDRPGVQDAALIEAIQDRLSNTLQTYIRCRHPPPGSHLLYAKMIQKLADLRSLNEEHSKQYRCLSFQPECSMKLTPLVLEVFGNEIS
# Method in brief: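 Reporter cells (HEK293T, VDR-UAS-bla) were seeded in medium with 2% charcoal-stripped serum and incubated 5 h, then compounds in concentration series were added for 16 h at 37 °C. Stimulation was scaled between DMSO basal and 50 nM 1α,25-dihydroxyvitamin D3.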
# [15] = target: Luciferin 4-monooxygenase (Photinus pyralis) (UniProt P08659); assay: Biochemical firefly luciferase enzyme assay for NPC (AID 624030);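 further: purified P. pyralis luciferase at 10 nM with luciferin and ATP substrate; series mostly up to about 59 µM; nearly all actives have a fitted effect of over 70% in size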
# Method in brief: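 Purified P. pyralis luciferase at 10 nM in 50 mM Tris Acetate (final), luminescence read within 5 minutes of enzyme addition to compounds. Activity normalised to PTC124 versus DMSO; concentration-response curves classed by r2, magnitude and activity.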
# [16] = target: Vitamin D3 receptor (Homo sapiens) (UniProt P11473); assay: qHTS assay for small molecule antagonists of vitamin D receptor signaling (AID 588541; calls by dose curve;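 further: receptor activated by calcitriol during compound treatment; series mostly up to about 77 µM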)
# Method in brief: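 VDR-UAS-bla HEK293T cells in 2% charcoal-stripped FBS were stimulated with 1-alpha,25-dihydroxyvitamin D3 (3 nM final) plus compound for 16 h at 37 C. The beta-lactamase CCF4 readout was normalized to 50 nM agonist and DMSO, and Hill fits gave IC50.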
# [17] = qHTS assay for small molecule agonists of retinoid X receptor alpha signaling (AID 588544; calls by dose curve); conditions: HEK293T RXRa-UAS-bla, beta-lactamase reporter, 18 h; 530 nm emission
# [18] = target: Retinoic acid receptor RXR-alpha (Homo sapiens) (UniProt P19793); assay: as above
# [19] = qHTS assay for small molecule antagonists of peroxisome proliferator-activated receptor delta signaling (AID 588535; active means well fitted inhibition curve with a large enough effect in the signal ratio, with a control signal flat, not every such curve was filed as active; the % refers to the signal ratio;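 on max response: cells co-treated with a PPAR-delta agonist as stimulator during compound exposure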); conditions: HEK293T PPARd-UAS-bla, beta-lactamase FRET ratio, 18 h; 460 nm channel
# Method in brief: (§2)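 Antagonist-mode beta-lactamase reporter (GeneBLAzer PPAR-delta-UAS-bla) in HEK293T cells, 2% charcoal/dextran FBS, 4000 cells/well. Compound titrations, 18 h at 37 C; CCF4 ratio read, IC50 and efficacy from Hill fits.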
# [20] = target: Peroxisome proliferator-activated receptor delta (Homo sapiens) (UniProt Q03181); assay: as above
# Method in brief: as §2
compound,measurement,setting,value
Nc1ccc(S(=O)(=O)Nc2ccnn2-c2ccccc2)cc1,Potency,[1],inactive
same,Potency,[2],inactive
same,Potency,[3],inactive
same,outcome,[4],inactive
same,outcome,[5],inactive
same,outcome,[6],inactive
Nc1nc2[nH]cc(CCc3ccc(C(=O)N[C@@H](CCC(=O)O)C(=O)O)cc3)c2c(=O)[nH]1,Potency,[1],inactive
CC(C[N+](C)(C)C)OC(N)=O (stereo not given),Potency,[1],inactive
same,Potency,[2],inactive
same,Potency,[3],inactive
same,outcome,[4],inactive
same,outcome,[5],inactive
same,outcome,[6],inactive
Cc1cn[nH]c1,Potency,[1],inactive
same,Potency,[2],inactive
same,Potency,[3],inactive
same,outcome,[4],inactive
same,outcome,[5],inactive
same,outcome,[6],inactive
Cc1[nH]c(=O)c(C#N)cc1-c1ccncc1,outcome,[7],inactive
same,outcome,[8],inactive
same,max response,[9],-2.65%
same,max response,[10],-8.79% (inactive)
same,activity change % (negative = inhibition),[11],-2.81% (inactive)
same,Potency,[2],inactive
same,outcome,[4],inactive
same,outcome,[5],inactive
same,outcome,[6],inactive
Cn1cnc([N+](=O)[O-])c1Sc1ncnc2nc[nH]c12,activation,[12],-7.04% (inactive) and 6.25% (inactive)
same,outcome,[13],inactive
same,outcome,[7],inactive
same,outcome,[8],inactive
same,max response,[9],2.45% and -8.82%
same,max response,[10],-8.6% (inactive) and -5.48% (inactive)
same,activity change % (negative = inhibition),[11],18.7% (inactive)
same,Potency,[1],inactive
same,Potency,[2],inactive
same,outcome,[4],inactive
same,outcome,[5],inactive
same,outcome,[6],inactive
COc1ccc2nc(S(=O)Cc3ncc(C)c(OC)c3C)[nH]c2c1 (stereo not given),outcome,[13],inactive
same,outcome,[7],inactive
same,outcome,[14],inactive
same,outcome,[8],inactive
same,max response,[9],17.2%
same,max response,[10],-42% (inactive)
same,activity change % (negative = inhibition),[11],-6.03% (inactive)
same,Potency,[1],inactive
same,Potency,[2],inactive
same,Potency,[3],inactive
Cc1oncc1C(=O)Nc1ccc(C(F)(F)F)cc1,Potency,[1],inactive
same,Potency,[2],inactive
same,Potency,[3],inactive
same,outcome,[4],inactive
same,outcome,[5],inactive
same,outcome,[6],inactive
NCCc1ccc(O)c(O)c1,Potency,[1],inactive
same,Potency,[15],inactive
same,Potency,[2],inactive
same,Potency,[3],8.09 µM (active)
same,outcome,[4],inactive
same,outcome,[5],inactive
OC(CN1CCC(Cc2ccc(F)cc2)CC1)c1ccc(Cl)cc1 (stereo not given),Potency,[1],0.0178 µM (active)
same,Potency,[15],inactive
same,Potency,[3],inactive
same,outcome,[4],inactive
same,outcome,[5],inactive
same,outcome,[6],inactive
NC(N)=NC(=O)c1nc(Cl)c(N)nc1N,activation,[12],0.0438% (inactive)
same,outcome,[13],inactive
same,outcome,[16],inactive
same,outcome,[14],inactive
same,max response,[17],-3.06%
same,outcome,[18],inactive
same,outcome,[8],inactive
same,max response,[9],-9.32%
same,max response,[10],33% (inactive)
same,activity change % (negative = inhibition),[11],4.66% (inactive)
same,Potency,[1],inactive
same,Potency,[2],inactive
same,Potency,[3],inactive
same,outcome,[4],inactive
same,outcome,[5],inactive
same,outcome,[6],inactive
NC[C@H](O)c1ccc(O)c(O)c1,activation,[12],-3.45% (inactive)
same,max response,[19],-17.3%
same,outcome,[20],inactive
same,outcome,[13],inactive
same,outcome,[7],inactive
same,max response,[17],-17.2%
same,outcome,[18],inactive
same,outcome,[8],inactive
same,max response,[9],-24.3%
same,max response,[10],-6.6% (inactive)
same,activity change % (negative = inhibition),[11],13.6% (inactive)
same,Potency,[1],inactive
same,Potency,[2],inactive
same,Potency,[3],9.07 µM (active)
same,outcome,[4],inactive
same,outcome,[5],inactive

# Source: PubChem BioAssay (NCATS)
